A selection: hits, their analogues and other compounds. The true share with any hit is near 7.3%.
VACV Venus inh = inhibitors of vaccinia virus (Venus reporter); Vaccinia virus Venus reporter expression, fluorescence; Potency, µM (top dose mostly 36.5 µM), most hits filed as inhibitors; actives 0.46% (n = 330,000); AID 720580; calls by dose curve; tested in A549 cells; further: nearly all actives have a fitted effect of over 30% in size
HCMV antiviral = inhibitors of human cytomegalovirus. actives 4.5% (n = 410,000). HFF cells, HCMV-luciferase reporter, 72 h; stronger effect = lower value. activity change, negative = inhibition, % at 57.5 µM. AID 1259415; in the data active means activity change below about -60%; inconclusive means no clear call, values can overlap the other calls; inactive means above about -39%
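Cell-based, HFFs, 1000 cells/well, 16 h 37C; cpds in DMSO + HCMV-luc, MOI 1 PFU/cell; 72 h 37C; OneGlo luminescence after 5 min RT; norm. to buffer vs Salinomycin 10uM.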
FMDV inh = foot and mouth disease virus antiviral activity; FMDV antiviral cell-based qHTS; Potency, µM (top dose mostly 57.9 µM), most hits filed as inhibitors; actives 1.2% (n = 410,000); AID 1159524; calls by dose curve; tested in HEK293T cells; further: read-out not given here; nearly all actives have a fitted effect of over 45% in size
Vaccinia mCherry = vaccinia inhibition (mCherry reporter); actives 0.63% (n = 310,000); Potency, µM (top dose mostly 36.5 µM), usual class: inhibitors; Vaccinia virus mCherry reporter infection, fluorescence; AID 720579; calls by dose curve; tested in A549 cells; further: nearly all actives have a fitted effect of over 35% in size
HCV inhibitor = inhibitors of hepatitis C virus infection | Huh7.5.1 HCVcc-Cre infection, luciferase reporter, 44 h | AID 651820 | actives 3.4% (n = 340,000) | Potency, µM (doses to about 41.8 µM), usual class: inhibitors; active means well fitted inhibition curve with a large enough effect; inconclusive means small, poorly fitted or top-dose-only effect, or another doubt; inactive means no such curve, though single readings can be large or run the other way
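A cell-based infection assay in which seeded cells (1,000 per well) receive test compound after 4 h, are inoculated with HCVcc-Cre at approximately 0.5 moi, and are incubated 44 h before luminescence detection.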
Of the large screens only hits and unclear results are named; the others gave an inactive call.

Cc1cc(NC(=O)CSc2nnc(-c3ccccc3)c(-c3ccccc3)n2)no1	HCMV antiviral -62, FMDV inh inconclusive, HCV inhibitor inconclusive
Cc1ccc2nc(-c3ccc(NS(=O)(=O)c4ccc(F)cc4)cc3)sc2c1	HCMV antiviral -94.4, HCV inhibitor inconclusive
C=CCN1C(=O)/C(=C\c2ccc(OC(=O)c3ccco3)c(OC)c2)SC1=S	none
CCCc1nc(N2CCCC2)c(C#N)c2c1CCCC2	HCV inhibitor inconclusive (no result: VACV Venus inh, Vaccinia mCherry)
CCCCOc1ccccc1C(=O)Nc1nonc1-c1ccccc1	HCMV antiviral -99 (no result: HCV inhibitor)
Cc1ccccc1NC(=S)c1ccc2ccccc2n1	HCMV antiviral -63, HCV inhibitor inconclusive (no result: VACV Venus inh, Vaccinia mCherry)
O=C(c1ccc(S(=O)(=O)N2CCCCC2)cc1)N1CCN(CCN2C(=O)c3cccc4cccc(c34)C2=O)CC1	HCMV antiviral inconclusive, FMDV inh 16µM, HCV inhibitor inconclusive
Cc1ccc(NC(=O)c2cc(S(=O)(=O)N3CCOCC3)cn2C)cc1Cl	HCV inhibitor inconclusive
Cc1cc(C(=O)COC(=O)c2ccccc2Br)c(C)n1CC1CCCO1 (configuration not stated)	FMDV inh 0.398µM, HCV inhibitor inconclusive (no result: HCMV antiviral)
Cc1cc(C(=O)Cn2nnc3ccccc3c2=O)c(C)n1-c1ccccc1F	HCMV antiviral -87, FMDV inh inconclusive, HCV inhibitor inconclusive (no result: Vaccinia mCherry)
CCc1ccc(/C=C2\SC(=S)N(CCCC(=O)N3CCCC3)C2=O)cc1	VACV Venus inh inconclusive, HCMV antiviral -99.0, Vaccinia mCherry inconclusive (no result: HCV inhibitor)
Cc1noc(C)c1NC(=O)N(C)C[C@@H]1Oc2ccc(NS(=O)(=O)c3c(C)noc3C)cc2C(=O)N([C@H](C)CO)C[C@H]1C	HCV inhibitor 3.2µM
CC1CCCN(S(=O)(=O)c2ccc(NC(=O)CNC3CCCC3)cc2)C1 (configuration not stated)	HCMV antiviral inconclusive
CN(C)c1ncnc2c1ncn2[C@H]1CN(Cc2ccc3c(c2)OCO3)C[C@@H](CO)O1	none (no result: HCV inhibitor)
O=C(CCSCc1cccc(Cl)c1)NCc1ccc(F)cc1Cl	none (no result: HCV inhibitor)
Clc1ccc(CNc2ccc(N3CCN(Cc4ccccc4)CC3)cc2)cc1	FMDV inh inconclusive, HCV inhibitor 10µM
CC1=C2C3OC(=O)C(C)C3CCC2(C)C=CC1=NO (configuration not stated)	none
O=C(CCc1nc2ccccc2c(=O)[nH]1)N1CCN(c2ccccc2Cl)CC1	FMDV inh inconclusive, HCV inhibitor 11µM (no result: VACV Venus inh, Vaccinia mCherry)
COc1ccccc1Nc1ncnc2scc(-c3ccc(F)cc3)c12	HCMV antiviral -83, FMDV inh inconclusive (no result: HCV inhibitor)
COc1ccc(C2=C(C)C(=O)N(Cc3ccc(C(=O)Nc4ccc(F)cc4C)cc3)S2(=O)=O)cc1	HCMV antiviral -63 (no result: HCV inhibitor)
COc1cccc(N2CCN(C3=NS(=O)(=O)C(c4ccc(C)cc4)=C3C)CC2)c1	none (no result: HCV inhibitor)
O=C(NCC1COCCO1)c1ccc2nc(Cc3cccc(Cl)c3)oc2c1 (configuration not stated)	none
COCCNC(=O)/C(C#N)=C/C=C/c1ccccc1[N+](=O)[O-]	HCMV antiviral -96, FMDV inh inconclusive, HCV inhibitor inconclusive
NC(=O)C1CCN(C2=C(Cl)C(=O)c3ccccc3C2=O)CC1	FMDV inh 22µM, HCV inhibitor 2.5µM (no result: VACV Venus inh, Vaccinia mCherry)
CCOC(=O)Cn1c(-c2nonc2NC(=O)c2ccccc2F)nc2ccccc21	HCMV antiviral -98.0, Vaccinia mCherry 10µM, HCV inhibitor inconclusive
CN(C(=O)COC(=O)c1ccccc1SCC(=O)N1CCCC1)C1(C#N)CCCCC1	none (no result: VACV Venus inh, Vaccinia mCherry)
Oc1ccc(C2=NN(c3ccccc3)C(c3ccc(F)cc3)C2)cc1 (configuration not stated)	VACV Venus inh inconclusive, FMDV inh inconclusive, HCV inhibitor 10µM
CCOc1ccc(NC(=O)N[C@@H](CCSC)C(=O)OC)cc1	none (no result: VACV Venus inh, Vaccinia mCherry)
CN(CCc1ccccc1)C(=O)c1ccc(NC(=O)Cc2ccc(NC(=O)C3CCN(C(=O)C4CCC4)CC3)cc2)cc1	none
Cc1ccc([N+](=O)[O-])cc1Nc1nc(N2CCOCC2)nc(N2CCOCC2)n1	HCMV antiviral -70
COc1ccc(C2=NN(C(=O)c3ccncc3)C(c3ccccc3O)C2)cc1 (configuration not stated)	none
O=C(NCC(c1ccco1)S(=O)(=O)c1cccs1)c1c(F)cccc1F (configuration not stated)	none (no result: HCV inhibitor)
COc1ccc(-c2nc3sc(CCNC(=O)c4cc(OC)c(OC)c(OC)c4)c(C)n3n2)cc1	none (no result: HCV inhibitor)
CCC(=O)c1ccc(OCC(=O)Nc2cc(S(=O)(=O)N3CCCCC3)ccc2OC)cc1	HCV inhibitor 11µM (no result: VACV Venus inh, Vaccinia mCherry)
Cc1ccc2sc(-c3ccc(N)cc3)nc2c1	HCMV antiviral inconclusive, FMDV inh inconclusive (no result: HCV inhibitor)
COc1ccc(S(=O)(=O)N2CCN(C(=O)CCc3c[nH]c4ccccc34)CC2)cc1	none (no result: VACV Venus inh, Vaccinia mCherry)
COCCN(Cc1cc2cc(C)cc(C)c2nc1Cl)C(=O)Nc1ccccc1	Vaccinia mCherry inconclusive, HCV inhibitor inconclusive
COc1ccc(COC(=O)CNC(=O)C2CCCCC2)cc1F	none
COc1ccccc1NC(=O)Nc1ccc(Cc2ccncc2)cc1	none
CCOC(=O)c1ccc(N2CCCCC2)c(NS(=O)(=O)c2ccc(C)cc2)c1	HCMV antiviral -85.8, Vaccinia mCherry inconclusive, HCV inhibitor inconclusive
CCOc1ccc(CCNC(=O)Cn2nc(C)n3cccc3c2=O)cc1OCC	none (no result: VACV Venus inh, HCMV antiviral, Vaccinia mCherry)
C[C@@H]1CN([C@@H](C)CO)C(=O)c2cc(NC(=O)Nc3ccc(F)cc3)ccc2O[C@@H]1CN(C)Cc1ccc(Oc2ccccc2)cc1	VACV Venus inh 10µM, Vaccinia mCherry inconclusive, HCV inhibitor inconclusive
CC(NCC(=O)Nc1ccccc1C(=O)NC1CC1)c1ccc(Cl)cc1 (configuration not stated)	FMDV inh 20µM (no result: HCV inhibitor)
CC(=O)c1ccc(Oc2nc(C)nc3c2oc2ccccc23)cc1	VACV Venus inh inconclusive, FMDV inh inconclusive, Vaccinia mCherry inconclusive (no result: HCV inhibitor)
Cc1csc(SCC(=O)c2cc(C)n(Cc3cccs3)c2C)n1	VACV Venus inh inconclusive, HCMV antiviral -94, FMDV inh 11µM, HCV inhibitor 10µM
COc1ccc(N(C(=O)C(C)C)S(=O)(=O)c2cccc3cccnc23)cc1	HCMV antiviral -67, Vaccinia mCherry inconclusive
COc1ccc(CCN(C)c2ccc(S(=O)(=O)N3CCCC3)cc2[N+](=O)[O-])cc1OC	HCMV antiviral inconclusive, FMDV inh inconclusive, HCV inhibitor inconclusive
COc1cc2c(cc1NC(=O)CCCN1C(=O)CCC1=O)oc1ccccc12	HCV inhibitor 11µM
O=C(CSc1nnc2c3ccccc3c3ccccc3c2n1)Nc1ccccc1F	HCMV antiviral -87.8
O=C(c1ccc(-c2ccccc2Cl)o1)N1CCN(S(=O)(=O)c2cccs2)CC1	HCV inhibitor 14µM
CCOc1ccccc1N(C)C(=O)Cn1cnc2sc(C)c(S(=O)(=O)N3CCC(C)CC3)c2c1=O	none (no result: HCV inhibitor)
CC(=O)c1c(C)[nH]c(C(=O)OCC(=O)N2CCN(S(=O)(=O)c3ccc(C)cc3)CC2)c1C	HCV inhibitor inconclusive (no result: VACV Venus inh, Vaccinia mCherry)
Cc1ccc2oc(-c3ccc(NC(=O)c4ccc5c(c4)OCO5)cc3)nc2c1	HCV inhibitor inconclusive (no result: VACV Venus inh, Vaccinia mCherry)

Source: PubChem BioAssay
